This is part of a sample that, as a whole, favours compounds with a hit. Of some 83,000 tested, about 20% had one in any assay.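 Percent growth is the endpoint: 0 to 100 indicates growth inhibition (40 means 60% inhibition), 0 means no net growth, and negative values indicate cell death.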 A number with no mark means an inactive call. Activity calls are given as the source filed them. How the source made its calls: active means growth percent below 10; inactive means the rest.
Assays:
Experiment in all cases: NCI-60 one-dose screen, 48 h (100 = growth as untreated, 0 = no growth, -100 = all killed)
Details in all cases: 10 µM unless noted
DU-145 prostate = test system: DU-145 prostate
K-562 leukemia = test system: K-562 leukemia
MALME-3M melanoma = test system: MALME-3M melanoma
MDA-MB-231 breast = test system: MDA-MB-231 breast
RXF 393 renal = test system: RXF 393 renal
SF-268 CNS = test system: SF-268 CNS
SF-295 CNS = test system: SF-295 CNS
SF-539 CNS = test system: SF-539 CNS
UACC-257 melanoma = test system: UACC-257 melanoma
M14 melanoma = test system: M14 melanoma
HCT-15 colon = test system: HCT-15 colon
HT29 colon = test system: HT29 colon
SNB-75 CNS = test system: SNB-75 CNS
SNB-19 CNS = test system: SNB-19 CNS
U251 CNS = test system: U251 CNS
PC-3 prostate = test system: PC-3 prostate
SK-MEL-5 melanoma = test system: SK-MEL-5 melanoma
UACC-62 melanoma = test system: UACC-62 melanoma
LOX IMVI melanoma = test system: LOX IMVI melanoma
SK-MEL-28 melanoma = test system: SK-MEL-28 melanoma

| Compound | growth (DU-145 prostate) | growth (K-562 leukemia) | growth (MALME-3M melanoma) | growth (MDA-MB-231 breast) | growth (RXF 393 renal) | growth (SF-268 CNS) | growth (SF-295 CNS) | growth (SF-539 CNS) | growth (UACC-257 melanoma) | growth (M14 melanoma) | growth (HCT-15 colon) | growth (HT29 colon) | growth (SNB-75 CNS) | growth (SNB-19 CNS) | growth (U251 CNS) | growth (PC-3 prostate) | growth (SK-MEL-5 melanoma) | growth (UACC-62 melanoma) | growth (LOX IMVI melanoma) | growth (SK-MEL-28 melanoma) |
| --- | --- | --- | --- | --- | --- | --- | --- | --- | --- | --- | --- | --- | --- | --- | --- | --- | --- | --- | --- | --- |
| C=CCN1C(=O)c2cccc3c(N4CCOCC4)ccc(c23)C1=O | 10.3% | 9.78% (active) | -3.28% (active) | 23.9% | -29.9% (active) | -23.9% (active) | 2.87% (active) | 0.495% (active) | -3.63% (active) | 0.387% (active) | -9.11% (active) | 6.76% (active) | 12.8% | 24.9% | 5.37% (active) | -21.3% (active) | -62.7% (active) | -24.7% (active) | 1.13% (active) | 5.67% (active) |
| NS(=O)(=O)c1ccc(C(=O)NN2C(=O)c3c(Br)c(Br)c(Br)c(Br)c3C2=O)cc1 | 103% | 102% | 98.7% | 101% | 110% | 95.5% | 98.2% | 96.9% | 100% | 98.9% | 99.5% | 109% | 77.8% | 101% | 98% | 100% | 103% | 99.5% | 95.1% | 109% |
| Cn1cc(-c2ccc(-c3cn(C)c4ccc(Cl)cc34)[nH]2)c2cc(Cl)ccc21 | 32% | -29.8% (active) | -59.1% (active) | -48.5% (active) | -51.3% (active) | -67.2% (active) | -15.1% (active) | -56.1% (active) | -34.7% (active) | -75.2% (active) | -66.3% (active) | 21.9% | -59.9% (active) | -68.5% (active) | -100% (active) | -56.5% (active) | -98.6% (active) | -82.3% (active) | -95.2% (active) | -52.9% (active) |
| CCN1C(=O)N(CC)C2C1NN=c1s/c(=C3\C(=O)N(CCC(C)C)c4ccccc43)c(=O)n12 (stereo not given) | 7.36% (active) | 11.6% | 51.3% | 5.92% (active) | 33.2% | 50.8% | 8.08% (active) | -15.2% (active) | 65% | 13.5% | 14.6% | 4.19% (active) | 21.6% | 23.3% | 8.16% (active) | 28.9% | 8.16% (active) | 18.5% | 19.2% | 59.9% |
| CC(C)(C)c1cc(Cl)c(O)c(CNCCO)c1 | 113% | 102% | 112% | 115% | 98.1% | 106% | 97% | 107% | 110% | 104% | 99.7% | 107% | 90.1% | 113% | 112% | 112% | 100% | 107% | 101% | 103% |
| O=C(N/N=C/c1cc(Cl)ccc1O)c1ccccc1Nc1ccnc(C(F)(F)F)c1 | 25.8% | 89.3% | -18.7% (active) | 50.4% | 58.3% | 18.3% | 28.9% | -4.43% (active) | 42.8% | 23.6% | 30.4% | 39.2% | 57.6% | 21% | 16.7% | 32.9% | 2.92% (active) | -12% (active) | 13.2% | 59.1% |
| COc1ccc(/C=C/C(=O)c2cc3c(N)c(C(=O)Nc4cccc(Cl)c4C)sc3nc2C)cc1 | 7.29% (active) | 13% | 45.8% | -12.3% (active) | -17.3% (active) | 11.7% | 13.1% | -40.6% (active) | 63% | -6.38% (active) | 5.62% (active) | -2.08% (active) | 21.3% | 5.32% (active) | -20% (active) | 22.7% | -28.9% (active) | 26.9% | -44.6% (active) | 43.7% |
| O=C(Nc1ccc(Cl)cc1)Oc1c(Cl)c(Cl)c(Cl)c(Cl)c1Cl | 97.9% | 89.9% | 93.7% | 92.9% | 106% | 92.9% | 83.2% | 94.8% | 100% | 96.8% | 94.5% | 96.1% | 83.3% | 98.1% | 98% | 89.4% | 95.3% | 81.3% | 86.1% | 105% |
| CCOC(=O)C(Cc1ccc(OC)cc1)C(=O)OCC | -35.4% (active) | 15.2% | 58.1% | 47.5% | -11.3% (active) | 30.2% | 30.4% | 19.9% | 25.3% | 46.3% | 36.7% | 21.3% | 30.1% | 41.7% | 37.2% | 47.2% | 53.1% | 33.4% | 17% | 51.5% |
| Cc1nc2ccccc2c(/C=C/c2ccccc2)c1C(=O)/C=C/c1ccccc1 | 12.6% | 9.41% (active) | 37.5% | 29.8% | 21.1% | 40.2% | 45.8% | 8.18% (active) | 9.71% (active) | 22.5% | 1.8% (active) | 6.72% (active) | 19.7% | 47.7% | -25.3% (active) | 35.1% | 45% | 29.8% | -64.1% (active) | 24.2% |
| C/C(=N\O)[C@@H]1CC[C@]2(CO)CC[C@]3(C)[C@H](CC[C@@H]4[C@@]5(C)CCCNC(C)(C)[C@@H]5CC[C@]43C)[C@@H]12 | 95% | 2.56% (active) | 95.4% | 90.9% | 80.8% | 84.7% | 92.5% | 93.3% | 97.6% | 87% | 83.6% | 24.5% | 68.9% | 89.4% | 61.4% | 60.6% | 84.1% | 90.5% | 77.6% | 93.2% |
| Cc1nc2sc(C(=O)Nc3cccc(Br)c3C)c(N)c2cc1C(O)c1ccccc1 (stereo not given) | 6.13% (active) | 6.3% (active) | 56.9% | 3.16% (active) | 37.9% | 16.3% | 20.5% | 1.41% (active) | 52% | 9.77% (active) | 10.8% | 9.11% (active) | 52.6% | 25.4% | 2.74% (active) | 18.3% | -50.9% (active) | 18.5% | 16.3% | 55.9% |
| CC[C@]12C=CCN3CC[C@@]4(c5ccc(OC)cc5N(C)[C@H]4[C@@](O)(C(=O)OC)[C@@H]1OC(=O)CCC[P+](c1ccccc1)(c1ccccc1)c1ccccc1)[C@@H]32 | 18% | 10.4% | -12.4% (active) | 1.29% (active) | 28.9% | 19.2% | 23.3% | 16.2% | -27.3% (active) | 17.7% | 101% | 2.42% (active) | -4.39% (active) | 11% | 4.03% (active) | 2.13% (active) | -91.5% (active) | -59.3% (active) | 8.81% (active) | 20.9% |
| COc1ccc(N2CCC(=S)NC2=S)cc1 | 108% | 100% | 101% | 103% | 119% | 94.2% | 101% | 99.9% | 102% | 109% | 101% | 104% | 71.6% | 94.5% | 101% | 107% | 98.2% | 90.3% | 95.3% | 113% |
| CCOC(=O)c1cc(C(=O)c2cc(OC)c(OC)c(OC)c2)n2ccccc12 | 24.9% | 11.5% | 35.6% | 37.9% | -0.358% (active) | 55.7% | 21.3% | -6.66% (active) | 50.1% | -21.8% (active) | 29% | 1.16% (active) | 32.9% | 43.4% | 21.6% | 22.1% | 37.7% | 37.8% | 47% | 72.3% |
